Where “and” joins values, the source holds several entries; their conditions need not be identical. Equal values may be shown once. Results filed as inconclusive are left out. Calls of active or inactive are those of the source. The call rests on the fitted dose curve; in most records, active means well fitted inhibition curve with a large enough effect; inconclusive means small, poorly fitted or top-dose-only effect, or effect the other way; inactive means flat fitted curve, though single readings scatter.
These compounds were tested against Lysosomal acid glucosylceramidase (Homo sapiens) (UniProt P04062) (assay: qHTS Assay for Inhibitors and Activators of N370S glucocerebrosidase as a Potential Chaperone Treatment of Gaucher Disease: Purified Non-mutant Glucocerebrosidase). Details: purified wildtype GC, 4MU-beta-glucoside fluorescence, 40 min; series mostly up to 76.9 µM; activity change, negative = inhibition: at the top concentration.
Chain of Lysosomal acid glucosylceramidase (Homo sapiens) (P04062 whole entry, looked up): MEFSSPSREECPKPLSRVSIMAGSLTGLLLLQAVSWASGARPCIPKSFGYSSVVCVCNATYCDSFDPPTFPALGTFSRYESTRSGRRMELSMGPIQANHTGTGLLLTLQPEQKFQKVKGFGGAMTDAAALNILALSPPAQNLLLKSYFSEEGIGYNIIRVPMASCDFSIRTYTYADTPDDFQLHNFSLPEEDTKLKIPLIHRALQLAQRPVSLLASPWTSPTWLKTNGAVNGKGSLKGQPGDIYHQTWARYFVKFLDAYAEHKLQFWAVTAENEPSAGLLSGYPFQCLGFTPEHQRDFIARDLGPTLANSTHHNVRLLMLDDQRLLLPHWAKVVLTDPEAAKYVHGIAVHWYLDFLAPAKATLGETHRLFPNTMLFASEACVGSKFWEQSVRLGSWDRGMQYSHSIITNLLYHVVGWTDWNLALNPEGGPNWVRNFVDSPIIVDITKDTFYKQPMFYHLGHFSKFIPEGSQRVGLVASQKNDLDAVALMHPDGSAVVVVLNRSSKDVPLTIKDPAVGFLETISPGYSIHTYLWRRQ
Source text: NIH Chemical Genomics Center [NCGC] NIH Molecular Libraries Probe Production Centers Network [MLPCN] MLPCN Grant: MH086442-01 Assay Submitter (PI): Wei Zheng Glucocerebrosidase (GC) catalyzes the hydrolysis of beta-glucocerebroside to glucose and ceramide in lysosomes. Mutations in the glucocerebrosidase gene result in Gaucher disease, an autosomal recessive lysosomal storage disorder. Many of the mutations encountered in patients with Gaucher disease are missense alterations that may cause misfolding, decreased stability and/or mistrafficking of this lysosomal protein. […] These inhibitors include iminosugar analogs and three non-iminosugar inhibitors identified from a previous HTS of 62,000 compounds with the wild type recombinant enzyme. However, the enhancement of enzyme activity by the chaperone action of an enzyme inhibitor must be balanced against the direct inhibition of the enzyme. An enzyme activator could also function as a chaperone by binding to the enzyme and helping to correct its misfolding and mistrafficking. While activators for GC have not yet been identified, they may have better therapeutic potential than inhibitors. Therefore the discovery and development of chemical activators may provide a new strategy for the chaperone therapy. We have optimized a new assay using N370S mutant GC derived from the spleen of a Gaucher patient. […] In addition, the MLPCN compound library has expanded, which increases the chance of finding new and better probes. This assay characterizes compound activity using purified wildtype enzyme instead of mutant enzyme from tissue homogenate. Compound activity differences may be due to the absence of endogenous cofactors found in tissue homogenate as well as inherent differences in enzyme stability and catalytic activity between the N370S and wildtype forms of the protein.
NCGC Assay Protocol Summary: This is a fluorogenic enzyme assay with 4-methylumbelliferyl-beta-D-glucopyranoside as the substrate and purified wildtype glucocerebrosidase as the enzyme preparation. Upon the hydrolysis of this fluorogenic substrate, the resulting product, […] which can be detected by a standard fluorescence plate reader. Data were normalized to the controls for basal activity (without enzyme) and 100% activity (with enzyme). The AC50 values were determined from concentration-response data modeled with the standard Hill equation. Assay buffer: 50 mM citric acid (titrated with potassium phosphate to pH 5.0), 100 mM potassium chloride, 10 mM sodium chloride, 1 mM magnesium chloride, 0.01% Tween-20. 1536-well assay protocol: (1) Add 2 ul/well of glucocerebrosidase enzyme solution (5 nM final) (2) Add 23 nL compounds in DMSO solution. The final titration was 0.5 nM to 58 uM. (3) Add 2 ul of substrate (1 mM final) (4) Incubate at 37C for 40 min. (5) Add 2 ul stop solution (1M NaOH and 1M Glycine mixture, pH 10) (6) Detect the assay plate in a ViewLux plate reader (PerkinElmer) with Ex=365 nm and Em=440nm. Keywords: Glucocerebrosidase, beta-glucosidase, Gaucher Disease, pharmacological chaperone, chaperone therapy, high throughput screening, glucocerebrosidase inhibitor, MLSMR, MLSCN, NIH Roadmap, qHTS and NCGC

Activity change, negative = inhibition, inactive:
Cc1ccc(Cl)cc1NC(=O)c1ccccc1OCC(=O)Nc1ccc(Cl)cc1 15.2% [at 57.5 µM]
CC(C)C(C)NC(=O)CSc1nc2scc(-c3ccco3)c2c(=O)n1-c1ccccc1 (centres undefined) -7.04% [at 57.5 µM]
O=S(=O)(c1ccc(F)cc1)N1CCN(c2nc(-c3cccc(Br)c3)nc3ccccc23)CC1 -16.4%
O=S(=O)(c1ccc(Cl)cc1)N1CCN(c2nc(-c3cccc(Br)c3)nc3ccccc23)CC1 -13.9%
Cc1ccc(-c2nc(N3CCN(S(=O)(=O)c4ccc(F)cc4)CC3)c3ccc(Cl)cc3n2)cc1 -11.6%
O=S(=O)(c1ccc(Cl)cc1)N1CCN(c2nc(-c3ccc(Cl)cc3)nc3ccccc23)CC1 -17.5%
O=S(=O)(c1cccc(C(F)(F)F)c1)N1CCN(c2nc(-c3cccs3)nc3cc(Cl)ccc23)CC1 -10.7%
Cc1ccc(S(=O)(=O)N2CCN(c3nc(-c4ccc(F)cc4)nc4cc(Cl)ccc34)CC2)cc1 -8.86%
O=S(=O)(c1ccccc1)N1CCN(c2nc(-c3ccc(F)cc3)nc3cc(Cl)ccc23)CC1 -0.12%
O=S(=O)(c1ccc(Cl)cc1)N1CCN(c2nc(-c3ccc(F)cc3)nc3cc(Cl)ccc23)CC1 -7.55%
O=S(=O)(c1ccc(F)cc1)N1CCN(c2nc(-c3cccs3)nc3cc(Cl)ccc23)CC1 1.31%
O=S(=O)(c1ccc(F)cc1)N1CCN(c2nc(-c3ccc(F)cc3)nc3cc(Cl)ccc23)CC1 4.56%
COc1ccc(-c2nc(N3CCN(S(=O)(=O)c4ccc(F)cc4)CC3)c3ccccc3n2)cc1 -25.8%
O=S(=O)(c1ccc(F)cc1)N1CCN(c2nc(-c3ccccc3)nc3cc(Cl)ccc23)CC1 -2.36%

Potency, active:
O=S(=O)(c1ccc2ccccc2c1)N1CCN(c2nc(-c3cccs3)nc3ccccc23)CC1 8.91 µM
O=S(=O)(c1ccc2c(c1)OCCO2)N1CCN(c2nc(-c3ccccc3)nc3ccccc23)CC1 12.6 µM
O=S(=O)(c1cccc2ccccc12)N1CCN(c2nc(-c3cccs3)nc3ccccc23)CC1 14.1 µM
O=S(=O)(c1ccc(Cl)cc1)N1CCN(c2nc(-c3cccs3)nc3ccccc23)CC1 2.51 µM and 6.31 µM
COc1ccc(S(=O)(=O)N2CCN(c3nc(-c4cccs4)nc4ccccc34)CC2)cc1 14.1 µM
COc1cccc(S(=O)(=O)N2CCN(c3nc(-c4cccs4)nc4ccccc34)CC2)c1 10 µM
O=S(=O)(c1ccc2c(c1)OCCO2)N1CCN(c2nc(-c3cccs3)nc3ccccc23)CC1 2.51 µM
O=C(c1ccc2c(c1)OCCO2)N1CCN(c2nc(-c3cccs3)nc3ccccc23)CC1 31.6 µM
O=S(=O)(c1cccs1)N1CCN(c2nc(-c3cccs3)nc3ccccc23)CC1 8.91 µM
O=S(=O)(c1ccccc1Cl)N1CCN(c2nc(-c3cccs3)nc3ccccc23)CC1 2.82 µM
Cc1ccc(S(=O)(=O)N2CCN(c3nc(-c4cccs4)nc4ccccc34)CC2)cc1 2 µM and 10 µM
O=S(=O)(c1ccc(Cl)cc1)N1CCN(c2nc(Nc3cc(Cl)ccc3O)nc3ccccc23)CC1 1.26 µM
Cc1cc(C)cc(N(CC(=O)NC2CCCCCC2)S(=O)(=O)c2c(C)[nH]c(=O)[nH]c2=O)c1 0.398 µM
c1csc(-c2nc(NCC3CCCO3)c3ccccc3n2)c1 (centres undefined) 15.8 µM
O=S(=O)(c1ccccc1C(F)(F)F)N1CCN(c2nc(-c3cccs3)nc3ccccc23)CC1 4.47 µM
S=C(NCCCc1cnc[nH]1)NCCCN(Cc1ccc(Cl)c(Cl)c1)c1ccc(Br)cn1 0.708 µM
NS(=O)(=O)c1ccc(S(=O)(=O)N2CCN(c3nc(-c4cccs4)nc4ccccc34)CC2)cc1 15.8 µM
O=S(=O)(Cc1ccccc1)N1CCN(c2nc(-c3cccs3)nc3ccccc23)CC1 10 µM
OCCNc1nc(-c2cccs2)nc2ccccc12 17.8 µM
CC(C)(C)C(=O)OCCNc1nc(-c2ccccc2)nc2ccccc12 0.708 µM

Reference: PubChem BioAssay AID2595 (National Center for Advancing Translational Sciences (NCATS), 2010)
